Reference: PubChem BioAssay AID504333 (National Center for Advancing Translational Sciences (NCATS), 2011)
In all, about 360,000 compounds went through this assay and about 16,000 (4.4%) were called active. Inconclusive results (about 9%) are left out. Calls come from the whole dose curve; as a rule, active = well fitted inhibition curve with a large enough effect; inconclusive = small, poorly fitted or top-dose-only effect; inactive = no such curve, though single readings can be large or run the other way. For the sample, actives were picked, then their nearest neighbours and some compounds at random.

Target: Bromodomain adjacent to zinc finger domain protein 2B (Homo sapiens) (UniProt Q9UIF8)
Sequence (Q9UIF8 whole entry, looked up, the tested form may be a part): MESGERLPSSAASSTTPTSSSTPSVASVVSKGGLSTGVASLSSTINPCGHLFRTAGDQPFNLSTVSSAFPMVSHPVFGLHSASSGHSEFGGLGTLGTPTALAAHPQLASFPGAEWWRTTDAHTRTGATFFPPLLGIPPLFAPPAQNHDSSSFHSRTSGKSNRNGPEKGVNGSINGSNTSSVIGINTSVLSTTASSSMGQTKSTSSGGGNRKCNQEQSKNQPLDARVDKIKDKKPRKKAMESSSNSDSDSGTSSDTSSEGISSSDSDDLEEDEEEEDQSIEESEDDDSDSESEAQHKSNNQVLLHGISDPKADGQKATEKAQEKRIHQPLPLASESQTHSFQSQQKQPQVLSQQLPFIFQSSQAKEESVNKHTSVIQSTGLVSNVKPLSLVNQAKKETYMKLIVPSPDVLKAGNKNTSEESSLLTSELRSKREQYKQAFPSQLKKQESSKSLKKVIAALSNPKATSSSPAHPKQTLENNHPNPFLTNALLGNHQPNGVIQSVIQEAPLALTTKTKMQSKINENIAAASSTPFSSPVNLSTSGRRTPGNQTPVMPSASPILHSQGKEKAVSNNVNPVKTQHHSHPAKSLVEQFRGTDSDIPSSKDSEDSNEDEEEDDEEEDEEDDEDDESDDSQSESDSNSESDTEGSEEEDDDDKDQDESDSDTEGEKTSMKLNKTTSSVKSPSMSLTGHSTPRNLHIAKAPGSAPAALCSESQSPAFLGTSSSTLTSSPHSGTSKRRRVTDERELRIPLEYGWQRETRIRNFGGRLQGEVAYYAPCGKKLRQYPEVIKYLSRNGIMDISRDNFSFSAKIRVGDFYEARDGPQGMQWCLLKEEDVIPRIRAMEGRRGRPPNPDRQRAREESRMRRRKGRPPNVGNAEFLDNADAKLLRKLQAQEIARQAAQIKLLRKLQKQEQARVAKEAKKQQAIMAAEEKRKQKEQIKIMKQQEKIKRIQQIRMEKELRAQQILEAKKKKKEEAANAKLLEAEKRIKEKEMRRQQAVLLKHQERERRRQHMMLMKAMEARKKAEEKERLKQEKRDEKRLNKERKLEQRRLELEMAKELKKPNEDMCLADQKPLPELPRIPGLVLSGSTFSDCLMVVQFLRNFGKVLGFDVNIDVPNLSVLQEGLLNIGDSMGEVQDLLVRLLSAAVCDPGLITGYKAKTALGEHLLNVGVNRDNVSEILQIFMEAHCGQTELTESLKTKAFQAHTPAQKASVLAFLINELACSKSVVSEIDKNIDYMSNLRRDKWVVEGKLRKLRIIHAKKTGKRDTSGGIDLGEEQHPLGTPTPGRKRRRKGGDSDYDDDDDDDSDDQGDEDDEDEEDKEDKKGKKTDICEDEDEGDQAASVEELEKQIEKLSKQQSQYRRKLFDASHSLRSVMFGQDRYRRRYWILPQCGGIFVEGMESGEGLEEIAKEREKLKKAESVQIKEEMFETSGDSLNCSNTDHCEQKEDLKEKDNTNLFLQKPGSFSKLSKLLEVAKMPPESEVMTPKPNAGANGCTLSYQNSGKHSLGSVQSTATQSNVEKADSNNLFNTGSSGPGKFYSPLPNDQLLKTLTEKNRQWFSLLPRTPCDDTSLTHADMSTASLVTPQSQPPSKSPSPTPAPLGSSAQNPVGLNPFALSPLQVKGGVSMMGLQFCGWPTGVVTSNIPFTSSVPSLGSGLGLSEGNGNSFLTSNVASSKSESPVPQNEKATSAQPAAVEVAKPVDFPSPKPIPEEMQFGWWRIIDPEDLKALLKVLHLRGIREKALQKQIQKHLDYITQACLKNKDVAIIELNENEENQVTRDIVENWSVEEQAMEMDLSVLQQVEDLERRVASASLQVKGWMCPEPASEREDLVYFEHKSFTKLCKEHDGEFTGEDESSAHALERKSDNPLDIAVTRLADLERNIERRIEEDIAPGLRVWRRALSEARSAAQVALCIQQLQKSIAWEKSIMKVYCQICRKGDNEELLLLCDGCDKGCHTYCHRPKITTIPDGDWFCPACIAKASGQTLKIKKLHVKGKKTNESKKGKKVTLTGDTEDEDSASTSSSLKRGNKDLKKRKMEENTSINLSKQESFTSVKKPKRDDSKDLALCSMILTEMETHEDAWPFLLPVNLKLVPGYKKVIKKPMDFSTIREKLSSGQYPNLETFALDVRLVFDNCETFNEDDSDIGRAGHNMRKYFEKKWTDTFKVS
Assay: qHTS Assay for Inhibitors of BAZ2B; note: nearly all actives have a fitted effect of over 60% in size
Settings: AlphaScreen BAZ2B-H3K14Ac peptide displacement; series mostly up to 114 µM; activity change, negative = inhibition: at the top concentration
How it was run: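 BAZ2B (50 nM) with biotin-H3(5-23)K14Ac peptide (50 nM) in PBS pH 7.4, 0.01% Tween-20, preformed 30 min, then compound 30 min at room temperature; top concentration 110uM. AlphaScreen streptavidin donor/nickel chelate acceptor beads (10 ug/mL final), 20 min dark, signal read.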
% is set by controls: 0 for no effect and ±100 for the full control effect; potency is the fitted concentration of half-maximal effect.

| Compound | activity change, negative = inhibition | Potency |
| --- | --- | --- |
| COc1cccc(Cn2cnc3c([N+](=O)[O-])c(C)c(C)cc32)c1 | -22.6% (inactive) | – |
| CC(=O)Nc1cccc(NC(=O)CSc2nccn2Cc2ccc(F)cc2)c1 | -24.5% (inactive) | – |
| COc1ccccc1CNC(=O)C(Cc1ccccc1)NS(=O)(=O)c1ccc2c(c1)oc(=O)n2C (configuration not stated) | -17.6% (inactive) | – |
| COc1ccc(CC(=O)Nc2nc(-c3ccc(F)c(F)c3)cs2)cc1OC | -16.6% (inactive) | – |
| CCN(CCCNC(=O)Cn1ncc2c([nH]c3ccccc32)c1=O)c1cccc(C)c1 | -10.1% (inactive) | – |
| COc1cc2cc(C(=O)N/N=C/c3cccc(OC)c3OC)[nH]c2cc1OC | -4.94% (inactive) | – |
| Cn1c(=O)oc2cc(S(=O)(=O)CCC(=O)NCCc3ccc(Cl)cc3)ccc21 | 7.61% [at 57.1 µM] (inactive) | – |
| O=C(C1CC1)N1CCc2cc(Br)cc(S(=O)(=O)N3CCN(c4ccccc4F)CC3)c21 | -3.75% (inactive) | – |
| CCCCNC(=O)c1ccc2c(c1)NC(=O)C(C(C)C)N2 (configuration not stated) | -2.58% (inactive) | – |
| COc1ccc2c(c1)c(N1CCCC1=O)c(C(=O)Nc1ccccc1C(F)(F)F)n2C | -13.3% (inactive) | – |
| COc1ccc(NC(=O)C(c2ccccc2)N2Cc3ccccc3C2=O)cc1 (configuration not stated) | -15.6% (inactive) | – |
| CCC(CC)C(=O)N1CCc2cc(OC)c(OC)cc2C1COc1ccc(F)cc1 (configuration not stated) | -21.4% (inactive) | – |
| CC(C)(C)c1ccc(OC2=CS(=O)(=O)c3ccccc32)cc1 | 3.61% (inactive) | – |
| O=C(Nc1ccc(NC(=O)c2ccccc2F)cc1)c1ccccc1F | -19.1% (inactive) | – |
| Cc1cc(C)c2nc(-c3ccco3)cc(C(=O)O)c2c1 | – | 39.8 µM (active) |
| CCOc1ccccc1NC(=O)Cc1cccs1 | – | 50.1 µM (active) |
| CCCCCCC(=O)Nc1nc(C)c(-c2csc(Nc3cccc(OC)c3)n2)s1 | – | 50.1 µM (active) |
| Cc1cc(C)c(NC(=O)CN2CCCCCC2)c(C)c1 | -4.99% (inactive) | – |
| COc1ccc(-n2c(=O)c3sc4ccccc4c3n(CC(=O)Nc3cccc(C)c3)c2=O)cc1 | -6.4% (inactive) | – |
| CCc1ccccc1NC(=O)CSc1nnc(-c2ccccc2)c(-c2ccccc2)n1 | -21.5% (inactive) | – |
| COc1ccc(-c2cccc(NS(=O)(=O)c3cc(C)c(OC)c(C)c3C)c2)nn1 | -32% (inactive) | – |
| CCc1ccc(Sc2cc(C(=O)NCCCOC(C)C)c3ccccc3n2)cc1 | -6.65% (inactive) | – |
| COc1ccc(C(=O)/C=C/c2ccc(OC3CSC3)cc2)cc1 | -4.21% (inactive) | – |
| COc1ccccc1N1CCN(S(=O)(=O)CCNC(=O)COc2ccc(F)cc2)CC1 | -15.1% (inactive) | – |
| CC1(C)CC(=O)C(N=Nc2ccc(S(=O)(=O)N3CCCCCC3)cc2)=C(O)C1 | -3.64% (inactive) | – |
| COC(=O)N/N=C/c1ccc(/C=N/NC(=O)OC)cc1 | 8.67% (inactive) | – |

| Compound | activity change, negative = inhibition | Potency |
| --- | --- | --- |
| Cc1ccc(-c2noc(CSc3nnc(-c4ccc(Cl)cc4)n3C)n2)cc1 | -2.06% (inactive) | – |
| O=C1c2ccccc2NC(c2ccc(-c3cccc(Cl)c3)o2)N1O (configuration not stated) | -7.95% (inactive) | – |
| CC(=O)N1CCN(CC(=O)Nc2ccc(C)c(F)c2)CC1 | – | 44.7 µM (active) |
| COc1ccc(Cn2cc(C(=O)c3ccc(C)cc3)c(=O)c3cc(OC)c(OC)cc32)cc1 | -29.8% (inactive) | – |
| O=C(c1cccc([N+](=O)[O-])c1)N1CCN(Cc2ccccc2)CC1 | 20.8% (inactive) | – |
| COc1cccc(NC(=S)NCc2ccccn2)c1 | -30.1% (inactive) | – |
| COC(=O)CC1Oc2ccccc2-n2cc(-c3ccccc3)nc21 (configuration not stated) | -31.9% (inactive) | – |
| Cc1ccc(N=C2NC(=O)/C(=C/C=C/c3ccco3)S2)cc1C | – | 44.7 µM (active) |
| COc1ccc(/C=C2/SC(=O)N(CCCCCC(=O)Nc3ccccc3C(=O)O)C2=S)cc1 | – | 56.2 µM (active) |
| Cc1ccc(C)c(S(=O)(=O)c2nnn3c2nc(N2CCOCC2)c2sccc23)c1 | -3.84% (inactive) | – |
| O=C(Cc1ccccc1)n1nc(-c2ccccc2)nc1NCc1ccco1 | 11.8% (inactive) | – |
| COc1ccc(NC(=O)CSc2nc(C)cs2)cc1 | 2.05% (inactive) | – |
| CCCCc1nn2c(=O)cc(COC(=O)c3ccc(NC(=O)c4ccccc4C)cc3)nc2s1 | -9.26% (inactive) | – |
| CCOC(=O)c1ccc(NC(=O)c2csc3c2CCCCC3)cc1 | -0.642% (inactive) | – |
| CCC(=O)Nc1ccc(C(=O)N2CCN(C(=O)c3ccco3)CC2)cc1 | -11.3% (inactive) | – |
| CCOc1ccccc1N(CC)C(=O)c1cc2ccc3cccnc3c2[nH]1 | -0.472% [at 57.1 µM] (inactive) | – |
| COc1ccc(/C=C/C2=CC(C)(C)NC(=S)N2)c(OC)c1 | – | 39.8 µM (active) |
| CSc1ccc(CCNC(=O)c2cc(C)nc3c2c(C)nn3-c2cccc(F)c2)cc1 | 17.5% [at 57.1 µM] (inactive) | – |
| COc1ccc(CCNC(=O)c2ccc3c(c2)nc(C)n3-c2ccc(Br)cc2)cc1OC | -23.5% (inactive) | – |
| CCN1C(=O)c2ccccc2S(=O)c2ccc(C(=O)NCc3ccc(F)cc3)cc21 (configuration not stated) | -14.5% (inactive) | – |
| CCOc1ccc(C2C(=O)N(C3CCCCC3)CC(=O)N2CCC2=CCCCC2)cc1OC (configuration not stated) | -23.7% (inactive) | – |
| COc1ccc(NC(=O)c2ccc3nc(C(C)C)oc3c2)cc1OC | 0.556% (inactive) | – |
| O=S(=O)(NC1CCCCC1N1CCN(c2ccccc2F)CC1)c1ccccc1 (configuration not stated) | -10.1% [at 57.1 µM] (inactive) | – |
| COc1ccc(CCNc2nc(-c3ccc(Cl)cc3)cc(C(F)(F)F)n2)cc1OC | -0.128% (inactive) | – |
| CCc1nn(CC(=O)Nc2cc(C)cc(C)c2)c(=O)c2cc3sccc3n12 | -3.37% (inactive) | – |
| Cc1ccc(S(=O)(=O)Oc2ccc(/C=N/NC(=O)c3ccncc3)cc2)cc1 | -6.9% (inactive) | – |

| Compound | activity change, negative = inhibition | Potency |
| --- | --- | --- |
| CCOc1ccccc1N1CCN(C(=O)c2ccc3[nH]c(C)c(C)c3c2)CC1 | – | 44.7 µM (active) |
| CSc1ccc(C2C(C(=O)Nc3ccccc3)=C(C)Nc3nc4ccccc4n32)cc1 (configuration not stated) | -18.3% (inactive) | – |
| COc1cccc(Cn2c(SCc3ccc(C(=O)N4CCCCC4)cc3)nc3ccncc32)c1 | -11.2% (inactive) | – |
| COc1cc(C(=O)N(Cc2ccc(N(C)C)cc2)C2CCS(=O)(=O)C2)cc(OC)c1OC (configuration not stated) | -22.1% (inactive) | – |
| CCC(C(=O)Nc1cccc(Cl)c1C)n1nc(-c2ccc(C)cc2)ccc1=O (configuration not stated) | -22.7% (inactive) | – |
| CC(=O)N1CCc2cc(Br)cc(S(=O)(=O)CCC(=O)NCCc3ccc(Cl)cc3)c21 | 0.132% (inactive) | – |
| CC(C)(c1ccccc1)c1ccc(OCCN)cc1 | -0.871% (inactive) | – |
| Cc1ccc(NC(=O)CN2C(=O)CC(C)Sc3ccccc32)c(C)c1 (configuration not stated) | -10.4% (inactive) | – |
| CCOc1ccccc1C(=O)Nc1ccc(S(=O)(=O)N2CCCCC2c2cccnc2)cc1 (configuration not stated) | 0.817% (inactive) | – |
| CCC(C(=O)Nc1cc(OC)ccc1OC)n1c(=O)c(C(F)(F)F)nc2ccccc21 (configuration not stated) | -1.26% (inactive) | – |
| Cc1cccn2c(=O)c(C=O)c(Nc3ccc(S(N)(=O)=O)cc3)nc12 | 6.46% (inactive) | – |
| Cc1cccc(Cn2cnc3c(N)c(C)c(C)cc32)c1 | – | 56.2 µM (active) |
| CC1CCN(c2nc3ccc(C(=O)N4CCN(c5ccccc5)CC4)cc3s2)CC1 | -37% (inactive) | – |
| Cc1cccc(N2CCN(C(=O)/C=C/c3ccco3)CC2)c1C | – | 50.1 µM (active) |
| CC(C)(C)c1cc(C(=O)N/N=C/c2ccc([N+](=O)[O-])s2)n[nH]1 | -1.13% (inactive) | – |
| N#Cc1nc(-c2cccc3ccccc23)oc1N | -7.95% (inactive) | – |
| COc1ccc(OCC(=O)Nc2cccc(C(=O)OCc3cc(=O)n4nc(C)sc4n3)c2)cc1 | -5.85% (inactive) | – |
| COc1cc2[nH]c(=O)n(Cc3ccc(C(=O)NCc4ccc(C)cc4)cc3)c(=O)c2cc1OC | 1.5% (inactive) | – |
| Cc1cc(Nc2ccc(C(=O)N3CCCCC3)cc2)c2cccc(C)c2n1 | 0.772% (inactive) | – |
| CCOc1ccc(Nc2nc(Cl)nc(N3CCN(c4ccc(OC)cc4)CC3)n2)cc1 | – | 8.91 µM (active) |
| CCN1C(=O)c2ccccc2Sc2ccc(NC(=O)Cc3ccc(OC)cc3)cc21 | -3.41% (inactive) | – |
| O=C(NCCSc1ccccc1)c1ccco1 | 46.4% (inactive) | – |
| Cn1c(SCc2ccc(F)cc2)nnc1-c1ccncc1 | 5.73% (inactive) | – |
| c1ccc(C2c3[nH]c4ccccc4c3CCN2Cc2cccn2-c2cccnc2)nc1 (configuration not stated) | – | 31.6 µM (active) |
| COc1ccc(-c2nc(Cn3c(=O)cc(C)c4c(C)nn(-c5ccccc5)c43)c(C)o2)cc1OC | 15.4% (inactive) | – |
| CCC1=NN2C(=N)/C(=C/c3cc(C)n(-c4ccccc4)c3C)C(=O)N=C2S1 | -9.65% (inactive) | – |

| Compound | activity change, negative = inhibition | Potency |
| --- | --- | --- |
| O=C(NCc1ccc(F)cc1)c1ccc2nc(N3CCCCC3)sc2c1 | 9.7% (inactive) | – |
| O=C(COC(=O)c1ccc(F)cc1F)Nc1ncccn1 | – | 50.1 µM (active) |
| CN(Cc1ccccc1)c1ccc(-c2nc(-c3ccccc3)no2)cc1[N+](=O)[O-] | -22.6% (inactive) | – |
| O=C(CN1C(=O)C2C3C=CC(C3)C2C1=O)Nc1nc(-c2ccccn2)cs1 (configuration not stated) | – | 50.1 µM (active) |
| COc1cc2ccccc2cc1C(=O)Nc1cccc(-c2nc3ccccc3o2)c1 | 1.7% (inactive) | – |
| Cc1ccc(N2CCN(c3ccc(C)cc3)C2c2ccccn2)cc1 | – | 50.1 µM (active) |
| COc1cccc2c1cc1c(=O)n(CC(=O)N3CCN(c4ccccc4)CC3)nc(C)n12 | 0.516% (inactive) | – |
| CS(=O)(=O)N(CC(=O)N1CCN(Cc2ccccc2)CC1)c1ccc2c(c1)OCCO2 | 9.43% (inactive) | – |
| CCOC(=O)c1ccc2c(c1)N(Cc1cccc(OC)c1)C(=O)c1ccccc1S2(=O)=O | 4.73% (inactive) | – |
| O=C(Cc1ccccc1)NC(=S)Nc1ccc(N2CCCCC2)cc1 | – | 12.6 µM (active) |
| O=C(Nc1ccccc1-c1ccccc1)c1ccccc1[N+](=O)[O-] | -5.53% (inactive) | – |
| Cc1ccc(C)c(Cn2c(CCCNC(=O)C3CCCCC3)nc3ccccc32)c1 | -25.4% (inactive) | – |
| CC(C)(C)C(=O)OCc1nc(-c2ccc(O)c(O)c2)cs1 | – | 56.2 µM (active) |
| Cc1cccc(OCC(=O)N(Cc2ccc(C(C)C)cc2)Cc2ccco2)c1C | 42% (inactive) | – |
| O=C(COC(=O)c1ccccc1F)Nc1cc(S(=O)(=O)N2CCOCC2)ccc1N1CCCC1 | -2.68% (inactive) | – |
| Cc1cccc(NC(=O)CSc2nc(-c3ccco3)cc(C(F)(F)F)n2)c1C | -0.898% (inactive) | – |
| Clc1ccc(Nc2nc(-c3cccs3)cs2)nc1 | -33.2% (inactive) | – |
| C/C(=N\NC(=O)c1ccoc1C)c1ccccc1O | – | 50.1 µM (active) |
| CSc1nnc(NC(=O)c2nc(S(=O)(=O)Cc3ccc(C)cc3)ncc2Cl)s1 | – | 56.2 µM (active) |
| O=S(=O)(O)Oc1c[nH]c2ccccc12 | – | 44.7 µM (active) |
| O=C(NCc1ccccc1)C(=O)NCC(c1ccco1)S(=O)(=O)c1ccc(Cl)cc1 (configuration not stated) | -0.73% (inactive) | – |
| COc1cc(NC(=O)c2noc3c2CSc2ccccc2-3)cc(OC)c1OC | -8.66% (inactive) | – |
| C(=N\Nc1ccc2ccccc2n1)/c1ccc2c(c1)OCO2 | – | 50.1 µM (active) |
| CCc1c(C)nc2cc(-c3cccs3)[nH]n2c1=O | 2.81% (inactive) | – |
